# Shown is part of a subset that was picked to be rich in the strongest signals.
# B1: Epa1 (Candida glabrata) (protein)
# chain: MGSSHHHHHHSSGLVPRGSHMTSSNDISLASKDPTTFPLGCSPDITTPKKGLSMELYSYDFRKKGSYPCWDAAYLDPNYPRTGYKSHRLLAKVDGVTGNINFYYHATKGCTPQLGHLPASYNYPKPLTMTNFTMLLYGYFRPKVTGFHTFTISADDLLFVNFGAGNAFDCCRRDSSADHFGNYQAYAIWGSKTAKDELTVHLDAGVYYPIRLFYNNREYDGALSFTFKTESNENTVSDFSEYFFSLDDTEEGCPGLISYD
# How the values were obtained:
# Assay in all cases: glycan array binding signal (z-score within array); higher = stronger binding
# Conditions in all cases: glycan notation: IUPAC condensed, linker removed
# Fuc(a1-2)Gal = biological target: Fuc(a1-2)Gal
# How it was run: (§1)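 Glycan array data came from 3228 arrays in the Consortium for Functional Glycomics database, and only arrays with an available protein sequence were kept. Glycan names were put into IUPAC-condensed notation, and columns mapping to the same glycan were averaged. The binding signal is a within-array Z-score, averaged across arrays of one protein sequence run at different concentrations or buffers and across linkers. A negative Z-score can be read as non-binding.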
# Fuc(a1-2)Gal(b1-3)GalNAc = biological target: Fuc(a1-2)Gal(b1-3)GalNAc
# How it was run: as §1
# [1] = biological target: Fuc(a1-2)Gal(b1-4)GlcNAc(b1-2)Man(a1-3)[Fuc(a1-2)Gal(b1-4)GlcNAc(b1-2)Man(a1-6)]Man(b1-4)GlcNAc(b1-4)[Fuc(a1-6)]GlcNAc
# How it was run: as §1
# Fuc(a1-2)[Gal(a1-3)]Gal = biological target: Fuc(a1-2)[Gal(a1-3)]Gal
# How it was run: as §1
# [2] = biological target: Fuc(a1-2)[Gal(a1-3)]Gal(b1-3)GlcNAc(b1-2)Man(a1-3)[Fuc(a1-2)[Gal(a1-3)]Gal(b1-3)GlcNAc(b1-2)Man(a1-6)]Man(b1-4)GlcNAc(b1-4)GlcNAc
# How it was run: as §1
# [3] = biological target: Fuc(a1-2)[GalNAc(a1-4)]Gal(b1-4)GlcNAc
# How it was run: as §1
# Gal(b1-3)Gal = biological target: Gal(b1-3)Gal
# How it was run: as §1
# Gal(b1-3)Gal(b1-4)GlcNAc = biological target: Gal(b1-3)Gal(b1-4)GlcNAc
# How it was run: as §1
# Gal(b1-3)GalNAc = biological target: Gal(b1-3)GalNAc
# How it was run: as §1
# Gal(b1-3)GalNAc(b1-3)Gal = biological target: Gal(b1-3)GalNAc(b1-3)Gal
# How it was run: as §1
# [4] = biological target: Gal(b1-3)GalNAc(b1-4)Gal(b1-4)Glc
# How it was run: as §1
# [5] = biological target: Gal(b1-3)GalNAc(b1-4)[Neu5Ac(a2-3)]Gal(b1-4)Glc
# How it was run: as §1
# [6] = biological target: Gal(b1-3)GlcNAc(b1-2)Man(a1-3)[GlcNAc(b1-4)][Gal(b1-3)GlcNAc(b1-2)Man(a1-6)]Man(b1-4)GlcNAc(b1-4)GlcNAc
# How it was run: as §1
# [7] = biological target: Gal(b1-3)[Neu5Ac(a2-6)]GalNAc
# How it was run: as §1
# [8] = biological target: Gal(b1-3)[Neu5Ac(a2-6)]GlcNAc(b1-4)Gal(b1-4)Glc
# How it was run: as §1
# [9] = biological target: Gal(b1-4)GalNAc(a1-3)[Fuc(a1-2)]Gal(b1-4)GlcNAc
# How it was run: as §1
# Gal(b1-4)Glc6S = biological target: Gal(b1-4)Glc6S
# How it was run: as §1
# [10] = biological target: Gal(b1-4)GlcNAc(b1-2)Man(a1-6)[Man(a1-3)]Man(b1-4)GlcNAc(b1-4)GlcNAc
# How it was run: as §1
# [11] = biological target: Gal(b1-4)GlcNAc(b1-3)Gal(b1-3)GlcNAc
# How it was run: as §1
# [12] = biological target: Gal(b1-4)GlcNAc(b1-3)Gal(b1-4)Glc
# How it was run: as §1
# [13] = biological target: Gal(b1-4)GlcNAc(b1-3)Gal(b1-4)GlcNAc(b1-2)[Gal(b1-4)GlcNAc(b1-3)Gal(b1-4)GlcNAc(b1-6)]Man(a1-6)[Gal(b1-4)GlcNAc(b1-3)Gal(b1-4)GlcNAc(b1-2)Man(a1-3)]Man(b1-4)GlcNAc(b1-4)[Fuc(a1-6)]GlcNAc
# How it was run: as §1
# [14] = biological target: Gal(b1-4)GlcNAc(b1-3)Gal(b1-4)GlcNAc(b1-3)Gal(b1-4)GlcNAc(b1-2)[Gal(b1-4)GlcNAc(b1-3)Gal(b1-4)GlcNAc(b1-3)Gal(b1-4)GlcNAc(b1-6)]Man(a1-6)[Gal(b1-4)GlcNAc(b1-3)Gal(b1-4)GlcNAc(b1-3)Gal(b1-4)GlcNAc(b1-2)Man(a1-3)]Man(b1-4)GlcNAc(b1-4)[Fuc(a1-6)]GlcNAc
# How it was run: as §1
# [15] = biological target: Gal(b1-4)GlcNAc(b1-6)Gal(b1-4)GlcNAc
# How it was run: as §1
# [16] = biological target: Gal(b1-4)GlcNAc(b1-6)[Gal(b1-3)]GalNAc
# How it was run: as §1
# Gal(b1-6)Gal = biological target: Gal(b1-6)Gal
# How it was run: as §1
# Gal3S(b1-4)GlcNAc = biological target: Gal3S(b1-4)GlcNAc
# How it was run: as §1
# [17] = biological target: Gal3S(b1-4)[Fuc(a1-3)]GlcNAc6S
# How it was run: as §1
# Gal6P(b1-4)GlcNAc = biological target: Gal6P(b1-4)GlcNAc
# How it was run: as §1
# Gal6S(b1-3)GlcNAc6S = biological target: Gal6S(b1-3)GlcNAc6S
# How it was run: as §1
# [18] = biological target: GalNAc(a1-3)GalNAc(b1-3)Gal(a1-4)Gal(b1-4)GlcNAc
# How it was run: as §1
# [19] = biological target: GlcA3S(b1-3)Gal(b1-4)GlcNAc(b1-2)Man
# How it was run: as §1
# [20] = biological target: GlcNAc(b1-3)Gal(b1-4)GlcNAc(b1-6)[Gal(b1-3)]GalNAc
# How it was run: as §1
# Man(a1-2)Man(a1-3)Man = biological target: Man(a1-2)Man(a1-3)Man
# How it was run: as §1
# [21] = biological target: Man(a1-3)[Man(a1-6)]Man(b1-4)GlcNAc(b1-4)[Fuc(a1-6)]GlcNAc
# How it was run: as §1
# Man(b1-4)GlcNAc = biological target: Man(b1-4)GlcNAc
# How it was run: as §1
# [22] = biological target: Neu5Ac(a2-3)Gal(b1-3)GlcNAc(b1-2)Man(a1-3)[Neu5Ac(a2-3)Gal(b1-3)GlcNAc(b1-2)Man(a1-6)]Man(b1-4)GlcNAc(b1-4)GlcNAc
# How it was run: as §1
# [23] = biological target: Neu5Ac(a2-3)Gal(b1-3)GlcNAc(b1-6)GalNAc
# How it was run: as §1
# [24] = biological target: Neu5Ac(a2-3)Gal(b1-4)GlcNAc(b1-3)Gal
# How it was run: as §1
# [25] = biological target: Neu5Ac(a2-3)Gal(b1-4)GlcNAc(b1-3)Gal(b1-4)GlcNAc(b1-2)Man(a1-3)[Neu5Ac(a2-3)Gal(b1-4)GlcNAc(b1-3)Gal(b1-4)GlcNAc(b1-2)Man(a1-6)]Man(b1-4)GlcNAc(b1-4)GlcNAc
# How it was run: as §1
# [26] = biological target: Neu5Ac(a2-3)Gal(b1-4)GlcNAc(b1-6)[Gal(b1-3)]GalNAc
# How it was run: as §1
# [27] = biological target: Neu5Ac(a2-3)Gal(b1-4)[Fuc(a1-3)]GlcNAc(b1-2)Man
# How it was run: as §1
# [28] = biological target: Neu5Ac(a2-3)Gal(b1-4)[Fuc(a1-3)]GlcNAc(b1-3)Gal(b1-4)GlcNAc
# How it was run: as §1
# [29] = biological target: Neu5Ac(a2-3)[Neu5Ac(a2-6)]GalNAc
# How it was run: as §1
# [30] = biological target: Neu5Ac(a2-6)Gal(b1-4)GlcNAc(b1-2)Man(a1-3)[GlcNAc(b1-4)][Neu5Ac(a2-6)Gal(b1-4)GlcNAc(b1-2)Man(a1-6)]Man(b1-4)GlcNAc(b1-4)GlcNAc
# How it was run: as §1
# [31] = biological target: Neu5Ac(a2-6)Gal(b1-4)GlcNAc(b1-2)Man(a1-6)[Gal(b1-4)GlcNAc(b1-2)Man(a1-3)]Man(b1-4)GlcNAc(b1-4)GlcNAc
# How it was run: as §1
# [32] = biological target: Neu5Ac(a2-6)Gal(b1-4)GlcNAc(b1-3)Gal(b1-4)GlcNAc(b1-3)Gal(b1-4)GlcNAc
# How it was run: as §1
# [33] = biological target: Neu5Ac(a2-6)Gal(b1-4)GlcNAc(b1-3)Gal(b1-4)[Fuc(a1-3)]GlcNAc(b1-3)Gal(b1-4)[Fuc(a1-3)]GlcNAc
# How it was run: as §1
# [34] = biological target: Neu5Ac(a2-6)Gal(b1-4)GlcNAc6S
# How it was run: as §1
# [35] = biological target: Neu5Ac(b2-6)Gal(b1-4)GlcNAc
# How it was run: as §1
# [36] = biological target: Neu5Gc(a2-8)Neu5Gc(a2-6)Gal(b1-4)GlcNAc
# How it was run: as §1
binder,measurement,setting,value
B1,glycan array binding signal (z-score),Fuc(a1-2)Gal,-0.506
same,glycan array binding signal (z-score),Fuc(a1-2)Gal(b1-3)GalNAc,-0.25
same,glycan array binding signal (z-score),[1],-0.2
same,glycan array binding signal (z-score),Fuc(a1-2)[Gal(a1-3)]Gal,-0.213
same,glycan array binding signal (z-score),[2],-0.325
same,glycan array binding signal (z-score),[3],-0.299
same,glycan array binding signal (z-score),Gal(b1-3)Gal,3.63
same,glycan array binding signal (z-score),Gal(b1-3)Gal(b1-4)GlcNAc,8.5
same,glycan array binding signal (z-score),Gal(b1-3)GalNAc,3.51
same,glycan array binding signal (z-score),Gal(b1-3)GalNAc(b1-3)Gal,6.23
same,glycan array binding signal (z-score),[4],9.89
same,glycan array binding signal (z-score),[5],4.04
same,glycan array binding signal (z-score),[6],0.171
same,glycan array binding signal (z-score),[7],4.22
same,glycan array binding signal (z-score),[8],-0.213
same,glycan array binding signal (z-score),[9],-0.197
same,glycan array binding signal (z-score),Gal(b1-4)Glc6S,0.304
same,glycan array binding signal (z-score),[10],-0.169
same,glycan array binding signal (z-score),[11],-0.155
same,glycan array binding signal (z-score),[12],0.551
same,glycan array binding signal (z-score),[13],3.08
same,glycan array binding signal (z-score),[14],3.06
same,glycan array binding signal (z-score),[15],3.12
same,glycan array binding signal (z-score),[16],4.02
same,glycan array binding signal (z-score),Gal(b1-6)Gal,0.429
same,glycan array binding signal (z-score),Gal3S(b1-4)GlcNAc,-0.442
same,glycan array binding signal (z-score),[17],-0.394
same,glycan array binding signal (z-score),Gal6P(b1-4)GlcNAc,-0.272
same,glycan array binding signal (z-score),Gal6S(b1-3)GlcNAc6S,-0.014
same,glycan array binding signal (z-score),[18],-0.312
same,glycan array binding signal (z-score),[19],-0.3
same,glycan array binding signal (z-score),[20],1.03
same,glycan array binding signal (z-score),Man(a1-2)Man(a1-3)Man,-0.318
same,glycan array binding signal (z-score),[21],-0.271
same,glycan array binding signal (z-score),Man(b1-4)GlcNAc,-0.281
same,glycan array binding signal (z-score),[22],-0.325
same,glycan array binding signal (z-score),[23],-0.293
same,glycan array binding signal (z-score),[24],-0.288
same,glycan array binding signal (z-score),[25],-0.257
same,glycan array binding signal (z-score),[26],1.45
same,glycan array binding signal (z-score),[27],-0.346
same,glycan array binding signal (z-score),[28],-0.214
same,glycan array binding signal (z-score),[29],-0.328
same,glycan array binding signal (z-score),[30],-0.32
same,glycan array binding signal (z-score),[31],-0.14
same,glycan array binding signal (z-score),[32],-0.267
same,glycan array binding signal (z-score),[33],-0.272
same,glycan array binding signal (z-score),[34],-0.335
same,glycan array binding signal (z-score),[35],-0.248
same,glycan array binding signal (z-score),[36],-0.309

# — the supplement of paper PMC8728848
